{
  "source": "PubChem BioAssay (NCI)",
  "note": "The panel holds about 79,000 compounds, 15% with a hit somewhere; the sample as a whole holds those more often. The source made the active and inactive calls. Rule as the data show it: active = growth inhibition above about 70%; inactive = the rest.",
  "data": [
    {"assay": "NCI Yeast Anticancer Drug Screen. Data for the mlh1 rad18 strain (AID 175)", "details": "S. cerevisiae mlh1 rad18 strain growth inhibition; at 5.0 µM (retest, dose inferred, filed as 0.5); hits give high values", "outline": "(§1)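 Inhibition values reflect reduced growth of mutant yeast versus vehicle-treated controls following compound exposure; the mutations affect DNA damage repair.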", "values": [
      {"molecule": "CC(C)c1ccc2c(c1)CC[C@@H]1[C@](C)(CO)CCC[C@]21C", "growth inhibition": "-16% (inactive)"},
      {"molecule": "O=c1c2ccccc2ncn1Cc1ccccc1[N+](=O)[O-]", "growth inhibition": "0% (inactive)"},
      {"molecule": "O=C(NO)C(=O)Nc1cc(Cl)ccc1Cl", "growth inhibition": "-2% (inactive)"},
      {"molecule": "CCCCCCCCCCCCOC(=O)C[n+]1cccc(C(=O)Nc2ccccc2)c1", "growth inhibition": "99% (active)"},
      {"molecule": "O=C1C=CC(=O)c2ccc(=O)ccc21", "growth inhibition": "71% (active)"},
      {"molecule": "Cn1c(=O)nc2n(-c3ccc(Cl)cc3)c3cc(Cl)ccc3nc-2c1=O", "growth inhibition": "7% (inactive)"},
      {"molecule": "Clc1ccc(CN2COc3c(ccc4ccccc34)C2)cc1", "growth inhibition": "1% (inactive)"},
      {"molecule": "C1CCN(c2nc(N3CCOCC3)c3[nH]c(N4CCCCC4)nc3n2)CC1", "growth inhibition": "-2% (inactive)"},
      {"molecule": "O=C1c2ccccc2-c2cc([N+](=O)[O-])c([N+](=O)[O-])cc21", "growth inhibition": "5% (inactive)"},
      {"molecule": "CCC[CH2][Sn]([CH2]CCC)([O]C(=O)Cc1ccc(F)cc1)[O]C(=O)Cc1ccc(F)cc1", "growth inhibition": "14% (inactive)"},
      {"molecule": "ClCc1ccc2oc3ccccc3c2c1", "growth inhibition": "-3% (inactive)"},
      {"molecule": "O=C1Oc2ccccc2C(=O)/C1=C/N1C(=O)/C(=C/c2ccc([N+](=O)[O-])cc2)SC1=S", "growth inhibition": "11% (inactive)"},
      {"molecule": "COC1=CC(=O)c2ncc(Cl)cc2C1=O", "growth inhibition": "28% (inactive)"},
      {"molecule": "CN(C)c1ccc(C(c2ccc(N(C)C)cc2)c2ccc3c(c2)OCO3)cc1", "growth inhibition": "98% (active)"},
      {"molecule": "CC(C)(C)OC(=O)CSC#N", "growth inhibition": "15% (inactive)"},
      {"molecule": "CN=c1ss/c(=N\\C(=S)N(C)C)n1-c1ccccc1", "growth inhibition": "-20% (inactive)"},
      {"molecule": "CCCCCCCCCCCCCCCBr", "growth inhibition": "5% (inactive)"},
      {"molecule": "O=c1c2ccccc2[nH]c2c1[nH]c1ccccc12", "growth inhibition": "12% (inactive)"},
      {"molecule": "COc1cc(/C=C/c2cc[n+](C)cc2)ccc1O", "growth inhibition": "-8% (inactive)"},
      {"molecule": "COc1cc(C2c3cc4c(cc3C(OC3CCCCO3)C3COC(=O)C23)OCO4)cc(OC)c1OC", "note": "(stereo not drawn)", "growth inhibition": "-6% (inactive)"},
      {"molecule": "O=S(=O)(N/N=C/c1ccc(Cl)cc1Cl)c1ccccc1", "growth inhibition": "8% (inactive)"},
      {"molecule": "Cc1ccc(C(=O)/C(Cl)=N/O)cc1", "growth inhibition": "27% (inactive)"},
      {"molecule": "Cc1ccnc(NS(=O)(=O)c2ccc(N=Cc3c4ccccc4nc4cc(Cl)ccc34)cc2)n1", "growth inhibition": "24% (inactive)"},
      {"molecule": "COc1cc(CCN=Cc2cc(Cl)cc(Cl)c2O)c([N+](=O)[O-])cc1OC", "growth inhibition": "64% (inactive)"},
      {"molecule": "COc1ccc(C(C)c2cc3c(cc2OC/C(C)=N/NC(N)=O)OCO3)cc1", "note": "(stereo not drawn)", "growth inhibition": "61% (inactive)"},
      {"molecule": "C/C(CCC1CCc2ccccc2C1)=N\\NC(N)=O", "note": "(stereo not drawn)", "growth inhibition": "-8% (inactive)"},
      {"molecule": "Cc1nc(C(N)=S)sc1C(=O)CC(=O)C(=O)Nc1nc2ccccc2[nH]1", "growth inhibition": "12% (inactive)"},
      {"molecule": "Clc1ccc([O][In]([O]c2ccc(Cl)cn2)[O]c2ccc(Cl)cn2)nc1", "growth inhibition": "-5% (inactive)"},
      {"molecule": "Cc1ccc(S(=O)(=O)C(=S)Sc2ccccc2)cc1", "growth inhibition": "11% (inactive)"},
      {"molecule": "Fc1ccc2[nH]ccc2c1", "growth inhibition": "-19% (inactive)"},
      {"molecule": "C(=C/c1ccccc1)/C=N/Nc1ccccc1", "growth inhibition": "-107% (inactive)"},
      {"molecule": "O=S1(=O)CC2C1C1(Cl)OC2(Cl)c2ccccc21", "note": "(stereo not drawn)", "growth inhibition": "1% (inactive)"},
      {"molecule": "CCCNC(=O)C(=O)NNc1ccccc1", "growth inhibition": "14% (inactive)"},
      {"molecule": "C/C(=N/O)c1cccc(C(F)(F)F)c1", "growth inhibition": "-128% (inactive)"},
      {"molecule": "COC1=CC(=O)c2c(O)c3c(c(O)c2C1=O)OC1(Oc2c(cc4cc(C)oc(=O)c4c2O)CC1O)C3O", "note": "(stereo not drawn)", "growth inhibition": "97% (active)"},
      {"molecule": "CC(C)C1/C(=N/O)CC(c2ccccc2)N(N=O)C1c1ccccc1", "note": "(stereo not drawn)", "growth inhibition": "-6% (inactive)"},
      {"molecule": "Cc1c(N)nc(C2CC(=O)N2CC(N)C(N)=O)nc1C(=O)NC(C(=O)NC(C)C(O)C(C)C(=O)NC(C(=O)NCCc1nc(-c2nc(C(=O)NCCCNC3CCCC3)cs2)cs1)C(C)O)C(OC1OC(CO)C(O)C(O)C1OC1OC(CO)C(O)C(OC(N)=O)C1O)c1cnc[nH]1", "note": "(stereo not drawn)", "growth inhibition": "98% (active)"},
      {"molecule": "CCOC(=O)C1(Br)CCN(S(=O)(=O)c2ccc(C)cc2)c2ccccc2C1=O", "note": "(stereo not drawn)", "growth inhibition": "18% (inactive)"},
      {"molecule": "O=C(C[n+]1ccccc1)c1ccc2ccc3ccc(Cl)cc3c2c1", "growth inhibition": "29% (inactive)"}
    ]},
    {"assay": "NCI Yeast Anticancer Drug Screen. Data for the mlh1 rad18 strain (AID 175)", "details": "S. cerevisiae mlh1 rad18 strain growth inhibition; at 50.0 µM (retest, dose inferred, filed as 5.0); hits give high values", "outline": "as §1", "values": [
      {"molecule": "CC(C)c1ccc2c(c1)CC[C@@H]1[C@](C)(CO)CCC[C@]21C", "growth inhibition": "95% (active)"},
      {"molecule": "O=c1c2ccccc2ncn1Cc1ccccc1[N+](=O)[O-]", "growth inhibition": "18% (inactive)"},
      {"molecule": "O=C(NO)C(=O)Nc1cc(Cl)ccc1Cl", "growth inhibition": "94% (active)"},
      {"molecule": "CCCCCCCCCCCCOC(=O)C[n+]1cccc(C(=O)Nc2ccccc2)c1", "growth inhibition": "99% (active)"},
      {"molecule": "O=C1C=CC(=O)c2ccc(=O)ccc21", "growth inhibition": "98% (active)"},
      {"molecule": "Cn1c(=O)nc2n(-c3ccc(Cl)cc3)c3cc(Cl)ccc3nc-2c1=O", "growth inhibition": "20% (inactive)"},
      {"molecule": "Clc1ccc(CN2COc3c(ccc4ccccc34)C2)cc1", "growth inhibition": "96% (active)"},
      {"molecule": "C1CCN(c2nc(N3CCOCC3)c3[nH]c(N4CCCCC4)nc3n2)CC1", "growth inhibition": "68% (inactive)"},
      {"molecule": "O=C1c2ccccc2-c2cc([N+](=O)[O-])c([N+](=O)[O-])cc21", "growth inhibition": "98% (active)"},
      {"molecule": "CCC[CH2][Sn]([CH2]CCC)([O]C(=O)Cc1ccc(F)cc1)[O]C(=O)Cc1ccc(F)cc1", "growth inhibition": "14% (inactive)"},
      {"molecule": "ClCc1ccc2oc3ccccc3c2c1", "growth inhibition": "5% (inactive)"},
      {"molecule": "O=C1Oc2ccccc2C(=O)/C1=C/N1C(=O)/C(=C/c2ccc([N+](=O)[O-])cc2)SC1=S", "growth inhibition": "77% (active)"},
      {"molecule": "COC1=CC(=O)c2ncc(Cl)cc2C1=O", "growth inhibition": "97% (active)"},
      {"molecule": "CN(C)c1ccc(C(c2ccc(N(C)C)cc2)c2ccc3c(c2)OCO3)cc1", "growth inhibition": "90% (active)"},
      {"molecule": "CC(C)(C)OC(=O)CSC#N", "growth inhibition": "92% (active)"},
      {"molecule": "CN=c1ss/c(=N\\C(=S)N(C)C)n1-c1ccccc1", "growth inhibition": "3% (inactive)"},
      {"molecule": "CCCCCCCCCCCCCCCBr", "growth inhibition": "18% (inactive)"},
      {"molecule": "O=c1c2ccccc2[nH]c2c1[nH]c1ccccc12", "growth inhibition": "28% (inactive)"},
      {"molecule": "COc1cc(/C=C/c2cc[n+](C)cc2)ccc1O", "growth inhibition": "-10% (inactive)"},
      {"molecule": "COc1cc(C2c3cc4c(cc3C(OC3CCCCO3)C3COC(=O)C23)OCO4)cc(OC)c1OC", "note": "(stereo not drawn)", "growth inhibition": "14% (inactive)"},
      {"molecule": "O=S(=O)(N/N=C/c1ccc(Cl)cc1Cl)c1ccccc1", "growth inhibition": "4% (inactive)"},
      {"molecule": "Cc1ccc(C(=O)/C(Cl)=N/O)cc1", "growth inhibition": "99% (active)"},
      {"molecule": "Cc1ccnc(NS(=O)(=O)c2ccc(N=Cc3c4ccccc4nc4cc(Cl)ccc34)cc2)n1", "growth inhibition": "11% (inactive)"},
      {"molecule": "COc1cc(CCN=Cc2cc(Cl)cc(Cl)c2O)c([N+](=O)[O-])cc1OC", "growth inhibition": "91% (active)"},
      {"molecule": "COc1ccc(C(C)c2cc3c(cc2OC/C(C)=N/NC(N)=O)OCO3)cc1", "note": "(stereo not drawn)", "growth inhibition": "96% (active)"},
      {"molecule": "C/C(CCC1CCc2ccccc2C1)=N\\NC(N)=O", "note": "(stereo not drawn)", "growth inhibition": "-10% (inactive)"},
      {"molecule": "Cc1nc(C(N)=S)sc1C(=O)CC(=O)C(=O)Nc1nc2ccccc2[nH]1", "growth inhibition": "25% (inactive)"},
      {"molecule": "Clc1ccc([O][In]([O]c2ccc(Cl)cn2)[O]c2ccc(Cl)cn2)nc1", "growth inhibition": "-5% (inactive)"},
      {"molecule": "Cc1ccc(S(=O)(=O)C(=S)Sc2ccccc2)cc1", "growth inhibition": "92% (active)"},
      {"molecule": "Fc1ccc2[nH]ccc2c1", "growth inhibition": "44% (inactive)"},
      {"molecule": "C(=C/c1ccccc1)/C=N/Nc1ccccc1", "growth inhibition": "-79% (inactive)"},
      {"molecule": "O=S1(=O)CC2C1C1(Cl)OC2(Cl)c2ccccc21", "note": "(stereo not drawn)", "growth inhibition": "1% (inactive)"},
      {"molecule": "CCCNC(=O)C(=O)NNc1ccccc1", "growth inhibition": "95% (active)"},
      {"molecule": "C/C(=N/O)c1cccc(C(F)(F)F)c1", "growth inhibition": "-127% (inactive)"},
      {"molecule": "COC1=CC(=O)c2c(O)c3c(c(O)c2C1=O)OC1(Oc2c(cc4cc(C)oc(=O)c4c2O)CC1O)C3O", "note": "(stereo not drawn)", "growth inhibition": "98% (active)"},
      {"molecule": "CC(C)C1/C(=N/O)CC(c2ccccc2)N(N=O)C1c1ccccc1", "note": "(stereo not drawn)", "growth inhibition": "98% (active)"},
      {"molecule": "Cc1c(N)nc(C2CC(=O)N2CC(N)C(N)=O)nc1C(=O)NC(C(=O)NC(C)C(O)C(C)C(=O)NC(C(=O)NCCc1nc(-c2nc(C(=O)NCCCNC3CCCC3)cs2)cs1)C(C)O)C(OC1OC(CO)C(O)C(O)C1OC1OC(CO)C(O)C(OC(N)=O)C1O)c1cnc[nH]1", "note": "(stereo not drawn)", "growth inhibition": "99% (active)"},
      {"molecule": "CCOC(=O)C1(Br)CCN(S(=O)(=O)c2ccc(C)cc2)c2ccccc2C1=O", "note": "(stereo not drawn)", "growth inhibition": "97% (active)"},
      {"molecule": "O=C(C[n+]1ccccc1)c1ccc2ccc3ccc(Cl)cc3c2c1", "growth inhibition": "82% (active)"}
    ]}
  ]
}
